In the supplement of paper PMC11732987, “Enantioselective OTUD7B fragment discovery through chemoproteomics screening and high-throughput optimisation” (Communications Chemistry, 2025):

Legend:
Assay in all cases: log2 ratio of Biotin-Ahx-Ub-VS probe labelling (fragment/DMSO); higher = less target engagement (more negative = stronger competition), active = hit call of the paper (q ≤ 0.05, log2 ratio ≤ -1)
Settings in all cases: compound concentration: 200 uM; treatment time: 3 h
USP34 = USP34 (UniProt Q70CQ2)
Sequence of USP34 (Q70CQ2 whole entry, the tested form may be a part): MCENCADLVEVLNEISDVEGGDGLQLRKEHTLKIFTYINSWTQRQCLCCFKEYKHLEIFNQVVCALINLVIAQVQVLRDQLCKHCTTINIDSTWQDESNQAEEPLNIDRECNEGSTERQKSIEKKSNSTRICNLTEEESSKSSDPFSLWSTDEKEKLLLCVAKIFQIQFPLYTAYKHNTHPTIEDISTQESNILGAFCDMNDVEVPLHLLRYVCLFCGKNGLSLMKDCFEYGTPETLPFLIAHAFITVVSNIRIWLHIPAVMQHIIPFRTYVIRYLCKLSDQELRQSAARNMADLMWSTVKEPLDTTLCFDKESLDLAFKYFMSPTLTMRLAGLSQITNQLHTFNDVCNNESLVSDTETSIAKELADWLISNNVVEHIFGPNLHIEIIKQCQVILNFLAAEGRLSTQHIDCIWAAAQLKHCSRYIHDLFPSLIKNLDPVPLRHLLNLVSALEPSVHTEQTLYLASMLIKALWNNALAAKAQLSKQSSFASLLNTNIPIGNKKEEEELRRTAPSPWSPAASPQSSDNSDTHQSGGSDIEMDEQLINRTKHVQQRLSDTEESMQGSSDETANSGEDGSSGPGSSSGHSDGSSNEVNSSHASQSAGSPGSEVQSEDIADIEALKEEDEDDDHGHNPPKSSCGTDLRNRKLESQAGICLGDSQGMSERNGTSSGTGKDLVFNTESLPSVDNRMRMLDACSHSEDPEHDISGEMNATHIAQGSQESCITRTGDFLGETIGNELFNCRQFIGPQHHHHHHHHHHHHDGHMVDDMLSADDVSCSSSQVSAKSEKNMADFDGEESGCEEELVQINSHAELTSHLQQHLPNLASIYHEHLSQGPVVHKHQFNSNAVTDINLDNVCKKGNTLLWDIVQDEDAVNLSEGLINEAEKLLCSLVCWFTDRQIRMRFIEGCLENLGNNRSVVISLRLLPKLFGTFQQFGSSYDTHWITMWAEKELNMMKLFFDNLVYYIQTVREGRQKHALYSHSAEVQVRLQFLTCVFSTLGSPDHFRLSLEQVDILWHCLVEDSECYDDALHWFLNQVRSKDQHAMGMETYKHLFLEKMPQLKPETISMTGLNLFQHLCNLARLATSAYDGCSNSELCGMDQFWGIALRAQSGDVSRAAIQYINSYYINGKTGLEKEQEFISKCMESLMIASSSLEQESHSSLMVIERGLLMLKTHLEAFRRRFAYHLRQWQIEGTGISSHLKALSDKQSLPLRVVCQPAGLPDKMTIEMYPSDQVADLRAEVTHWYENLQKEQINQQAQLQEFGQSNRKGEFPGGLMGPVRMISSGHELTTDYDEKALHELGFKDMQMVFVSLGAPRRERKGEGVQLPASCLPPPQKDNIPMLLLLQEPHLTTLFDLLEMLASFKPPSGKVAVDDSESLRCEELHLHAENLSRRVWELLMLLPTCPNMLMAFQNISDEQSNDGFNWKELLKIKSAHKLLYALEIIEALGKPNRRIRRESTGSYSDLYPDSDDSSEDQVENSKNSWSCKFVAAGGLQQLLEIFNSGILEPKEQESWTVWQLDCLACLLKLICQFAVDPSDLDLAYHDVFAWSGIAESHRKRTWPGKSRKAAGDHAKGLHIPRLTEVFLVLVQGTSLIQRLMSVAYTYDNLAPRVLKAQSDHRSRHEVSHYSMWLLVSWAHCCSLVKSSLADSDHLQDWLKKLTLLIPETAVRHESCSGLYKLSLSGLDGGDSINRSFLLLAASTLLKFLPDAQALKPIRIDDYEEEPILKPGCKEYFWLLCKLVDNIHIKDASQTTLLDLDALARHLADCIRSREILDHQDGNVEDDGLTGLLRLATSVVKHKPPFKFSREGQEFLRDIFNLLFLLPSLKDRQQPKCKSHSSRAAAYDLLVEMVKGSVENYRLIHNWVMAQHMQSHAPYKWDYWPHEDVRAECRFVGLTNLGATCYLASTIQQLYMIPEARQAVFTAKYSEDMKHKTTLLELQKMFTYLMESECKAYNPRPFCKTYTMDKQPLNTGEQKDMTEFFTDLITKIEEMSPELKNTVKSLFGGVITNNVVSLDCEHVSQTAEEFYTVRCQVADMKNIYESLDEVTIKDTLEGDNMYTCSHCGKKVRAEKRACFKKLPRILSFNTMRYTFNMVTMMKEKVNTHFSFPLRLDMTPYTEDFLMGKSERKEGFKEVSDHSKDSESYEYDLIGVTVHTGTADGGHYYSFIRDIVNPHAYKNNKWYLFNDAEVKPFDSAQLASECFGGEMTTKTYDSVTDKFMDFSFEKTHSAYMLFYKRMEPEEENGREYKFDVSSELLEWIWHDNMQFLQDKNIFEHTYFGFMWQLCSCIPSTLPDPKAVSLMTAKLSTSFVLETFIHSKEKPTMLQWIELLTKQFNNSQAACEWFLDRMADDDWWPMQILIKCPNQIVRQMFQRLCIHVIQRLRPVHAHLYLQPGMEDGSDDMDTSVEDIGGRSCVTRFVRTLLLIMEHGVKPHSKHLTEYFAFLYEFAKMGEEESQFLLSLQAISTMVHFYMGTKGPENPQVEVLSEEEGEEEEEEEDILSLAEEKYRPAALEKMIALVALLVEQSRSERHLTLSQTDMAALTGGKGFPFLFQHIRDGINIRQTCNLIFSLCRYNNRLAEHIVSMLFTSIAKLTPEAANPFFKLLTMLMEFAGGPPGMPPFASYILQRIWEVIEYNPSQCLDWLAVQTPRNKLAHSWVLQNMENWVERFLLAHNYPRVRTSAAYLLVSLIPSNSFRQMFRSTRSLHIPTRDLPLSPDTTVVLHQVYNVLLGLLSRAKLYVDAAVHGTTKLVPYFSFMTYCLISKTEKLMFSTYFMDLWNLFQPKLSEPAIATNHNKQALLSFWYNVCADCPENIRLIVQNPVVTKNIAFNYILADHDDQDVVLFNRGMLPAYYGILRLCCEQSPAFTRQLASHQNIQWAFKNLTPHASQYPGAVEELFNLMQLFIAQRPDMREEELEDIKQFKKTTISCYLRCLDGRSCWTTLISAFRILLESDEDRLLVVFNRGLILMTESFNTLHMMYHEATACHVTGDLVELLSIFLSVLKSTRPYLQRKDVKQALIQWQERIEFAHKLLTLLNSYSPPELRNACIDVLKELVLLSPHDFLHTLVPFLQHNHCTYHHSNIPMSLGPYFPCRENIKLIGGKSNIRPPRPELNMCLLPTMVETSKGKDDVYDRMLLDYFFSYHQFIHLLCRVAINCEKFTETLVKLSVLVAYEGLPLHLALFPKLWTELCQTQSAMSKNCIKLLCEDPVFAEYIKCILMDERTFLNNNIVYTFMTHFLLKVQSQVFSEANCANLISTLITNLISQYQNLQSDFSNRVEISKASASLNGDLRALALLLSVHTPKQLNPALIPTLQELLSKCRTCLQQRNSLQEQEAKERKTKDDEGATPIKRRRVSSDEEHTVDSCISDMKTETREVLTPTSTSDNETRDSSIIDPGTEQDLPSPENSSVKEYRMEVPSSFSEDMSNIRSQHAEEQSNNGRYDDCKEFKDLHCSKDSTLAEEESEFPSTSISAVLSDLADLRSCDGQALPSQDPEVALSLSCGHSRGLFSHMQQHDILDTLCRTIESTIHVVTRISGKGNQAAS
Summary of the method: (§1)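 Each value is an average log2 ratio of fragment to vehicle, tested by unpaired t-test. The underlying Spectronaut label-free quantities were global-median-normalised, and only proteins with ≥2 unique peptides were included. Triplicate HEK293T lysate samples (495 µg) were exposed to fragment at 200 µM or vehicle for 3 h, then to Biotin-Ahx-Ub-VS at 0.5 µM final for 1 h, before NeutrAvidin enrichment of labelled DUBs, LysC and trypsin digestion, and diaPASEF LC-MS/MS.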

USP36 = molecular target: T1, USP36 (UniProt Q9P275)
T1 sequence (whole entry): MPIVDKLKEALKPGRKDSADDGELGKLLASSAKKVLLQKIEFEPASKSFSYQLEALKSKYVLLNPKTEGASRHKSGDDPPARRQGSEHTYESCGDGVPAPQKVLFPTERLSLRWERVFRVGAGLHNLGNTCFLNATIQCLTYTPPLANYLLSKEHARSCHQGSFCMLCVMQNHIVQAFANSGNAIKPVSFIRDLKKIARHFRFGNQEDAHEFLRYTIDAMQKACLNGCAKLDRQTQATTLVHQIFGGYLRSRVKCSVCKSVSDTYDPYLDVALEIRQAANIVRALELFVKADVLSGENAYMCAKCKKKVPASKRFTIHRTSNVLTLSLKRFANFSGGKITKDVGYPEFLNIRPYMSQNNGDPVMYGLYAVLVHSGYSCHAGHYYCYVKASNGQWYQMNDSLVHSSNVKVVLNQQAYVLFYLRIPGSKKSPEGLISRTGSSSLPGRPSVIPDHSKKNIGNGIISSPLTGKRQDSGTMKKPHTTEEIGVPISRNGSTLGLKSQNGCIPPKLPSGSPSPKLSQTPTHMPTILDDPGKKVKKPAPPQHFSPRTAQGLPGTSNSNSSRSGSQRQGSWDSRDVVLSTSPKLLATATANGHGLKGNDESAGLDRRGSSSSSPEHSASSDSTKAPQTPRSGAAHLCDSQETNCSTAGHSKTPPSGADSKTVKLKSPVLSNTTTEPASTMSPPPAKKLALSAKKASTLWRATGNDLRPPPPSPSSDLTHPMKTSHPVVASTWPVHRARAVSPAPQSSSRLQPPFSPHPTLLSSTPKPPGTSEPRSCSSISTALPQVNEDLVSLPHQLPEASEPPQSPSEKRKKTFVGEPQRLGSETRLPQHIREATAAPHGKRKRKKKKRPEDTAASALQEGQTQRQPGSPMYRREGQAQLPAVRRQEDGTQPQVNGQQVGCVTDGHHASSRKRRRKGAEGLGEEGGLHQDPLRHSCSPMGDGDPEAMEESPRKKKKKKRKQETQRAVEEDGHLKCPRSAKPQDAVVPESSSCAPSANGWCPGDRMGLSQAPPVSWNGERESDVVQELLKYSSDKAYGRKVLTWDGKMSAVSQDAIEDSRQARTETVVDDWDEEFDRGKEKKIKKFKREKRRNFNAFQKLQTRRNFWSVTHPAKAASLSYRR
Summary of the method: as §1

USP38 = molecular target: T2, USP38 (UniProt Q8NB14)
T2 sequence (whole entry): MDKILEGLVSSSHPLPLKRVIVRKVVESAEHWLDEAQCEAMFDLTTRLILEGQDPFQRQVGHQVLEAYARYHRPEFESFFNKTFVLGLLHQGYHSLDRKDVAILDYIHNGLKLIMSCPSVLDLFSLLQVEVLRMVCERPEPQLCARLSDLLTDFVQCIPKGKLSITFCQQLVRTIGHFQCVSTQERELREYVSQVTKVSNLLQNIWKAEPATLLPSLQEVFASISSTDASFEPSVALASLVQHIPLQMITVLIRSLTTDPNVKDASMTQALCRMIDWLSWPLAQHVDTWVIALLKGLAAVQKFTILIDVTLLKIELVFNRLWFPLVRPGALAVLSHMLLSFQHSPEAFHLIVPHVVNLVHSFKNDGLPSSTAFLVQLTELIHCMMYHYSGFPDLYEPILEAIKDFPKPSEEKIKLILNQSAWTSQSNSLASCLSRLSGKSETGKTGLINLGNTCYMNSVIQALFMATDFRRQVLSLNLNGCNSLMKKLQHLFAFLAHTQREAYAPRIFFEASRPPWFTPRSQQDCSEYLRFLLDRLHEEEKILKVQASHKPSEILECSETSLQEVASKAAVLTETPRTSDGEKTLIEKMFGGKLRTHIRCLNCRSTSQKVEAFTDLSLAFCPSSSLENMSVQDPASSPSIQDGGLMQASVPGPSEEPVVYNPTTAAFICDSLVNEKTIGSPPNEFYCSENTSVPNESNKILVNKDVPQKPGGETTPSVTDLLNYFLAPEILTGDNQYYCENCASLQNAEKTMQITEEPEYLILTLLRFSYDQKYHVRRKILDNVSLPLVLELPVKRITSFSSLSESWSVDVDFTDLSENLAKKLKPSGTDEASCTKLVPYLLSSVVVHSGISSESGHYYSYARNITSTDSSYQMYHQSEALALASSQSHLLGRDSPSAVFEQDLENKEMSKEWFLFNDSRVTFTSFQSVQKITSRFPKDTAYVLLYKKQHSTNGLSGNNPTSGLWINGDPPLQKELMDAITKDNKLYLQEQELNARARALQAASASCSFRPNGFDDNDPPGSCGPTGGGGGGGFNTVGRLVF
Summary of the method: as §1

USP39 = molecular target: T3, USP39 (UniProt Q53GS9)
T3 sequence (whole entry): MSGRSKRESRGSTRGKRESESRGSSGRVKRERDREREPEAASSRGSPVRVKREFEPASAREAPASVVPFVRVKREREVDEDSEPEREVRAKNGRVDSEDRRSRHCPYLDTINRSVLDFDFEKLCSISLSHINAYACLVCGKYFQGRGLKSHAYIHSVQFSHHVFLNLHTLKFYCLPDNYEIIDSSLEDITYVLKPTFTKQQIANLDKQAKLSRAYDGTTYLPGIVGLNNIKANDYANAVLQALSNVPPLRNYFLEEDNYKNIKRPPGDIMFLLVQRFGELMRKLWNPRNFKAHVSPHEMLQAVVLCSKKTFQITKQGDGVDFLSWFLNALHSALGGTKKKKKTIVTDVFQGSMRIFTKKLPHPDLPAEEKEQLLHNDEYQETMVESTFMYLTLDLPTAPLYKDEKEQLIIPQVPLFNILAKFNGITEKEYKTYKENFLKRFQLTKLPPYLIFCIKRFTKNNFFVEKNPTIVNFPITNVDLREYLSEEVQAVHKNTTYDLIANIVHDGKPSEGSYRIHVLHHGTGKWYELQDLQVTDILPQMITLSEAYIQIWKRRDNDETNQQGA
Summary of the method: as §1

USP4 = molecular target: T4, USP4 (UniProt Q13107)
T4 sequence (whole entry): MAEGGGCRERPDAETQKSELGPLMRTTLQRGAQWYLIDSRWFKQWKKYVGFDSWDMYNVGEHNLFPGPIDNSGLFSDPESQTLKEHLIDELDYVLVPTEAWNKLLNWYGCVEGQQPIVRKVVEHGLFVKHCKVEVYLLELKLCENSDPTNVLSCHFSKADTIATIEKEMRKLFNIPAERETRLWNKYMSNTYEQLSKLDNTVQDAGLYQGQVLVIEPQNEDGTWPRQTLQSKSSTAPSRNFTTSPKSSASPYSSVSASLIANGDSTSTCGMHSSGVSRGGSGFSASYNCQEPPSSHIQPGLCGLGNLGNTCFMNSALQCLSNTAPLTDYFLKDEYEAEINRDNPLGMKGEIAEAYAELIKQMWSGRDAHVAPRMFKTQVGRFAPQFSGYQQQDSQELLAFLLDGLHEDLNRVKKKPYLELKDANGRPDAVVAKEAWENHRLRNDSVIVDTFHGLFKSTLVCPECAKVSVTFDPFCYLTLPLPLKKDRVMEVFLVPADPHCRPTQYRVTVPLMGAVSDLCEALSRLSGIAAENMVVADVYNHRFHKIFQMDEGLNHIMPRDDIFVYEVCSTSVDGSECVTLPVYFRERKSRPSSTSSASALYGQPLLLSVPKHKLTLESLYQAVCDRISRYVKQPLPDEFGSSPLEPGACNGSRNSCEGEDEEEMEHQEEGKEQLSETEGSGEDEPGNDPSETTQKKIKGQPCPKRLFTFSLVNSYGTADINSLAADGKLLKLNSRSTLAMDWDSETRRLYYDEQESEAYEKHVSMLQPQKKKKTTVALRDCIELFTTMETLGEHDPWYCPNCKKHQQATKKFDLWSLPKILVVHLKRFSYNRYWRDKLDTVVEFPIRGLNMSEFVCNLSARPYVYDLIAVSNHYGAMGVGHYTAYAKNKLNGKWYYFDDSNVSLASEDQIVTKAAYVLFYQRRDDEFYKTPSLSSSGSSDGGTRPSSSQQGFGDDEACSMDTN
Summary of the method: as §1

Measured: log2 ratio of Biotin-Ahx-Ub-VS probe labelling

CC(NC(=O)CCl)c1cccc2ccccc12 (stereo not given)
inactive: USP34 -0.0995 | USP36 -0.062 | USP38 0.0489 | USP39 0.171 | USP4 -0.154
